Results filed as inconclusive are left out. Active and inactive are the calls of the source. The calls were made as follows, unless noted: active = hit-call score of the fitted dose curve at least 0.9, where 1 is the maximum; inactive = score below 0.9.
What was measured:
[1] = molecular target: Paired box protein Pax-6 (Homo sapiens) (UniProt P26367); experiment: ATG_Pax6_CIS: Attagene CIS-FACTORIAL HepG2 Assay for human Paired Box 6 (PAX6) (AID 2282956); conditions: HepG2 CIS-FACTORIAL PAX6 reporter transcription, RNA readout; actives raise or lower the signal
Summary of the method: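 After twenty-four hours of chemical exposure, transfected HepG2 cells are harvested for RNA. Cis-promoter reporter transcripts are amplified, fluorescently labelled and sized by capillary electrophoresis, with gain and loss of signal scored against DMSO.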

[2] = ATG_PXRE_CIS: Attagene CIS-FACTORIAL HepG2 Assay for human Pregnane X Receptor Element (PXRE) (AID 2282957); conditions: HepG2 Attagene CIS-FACTORIAL PXRE reporter, mRNA; actives raise or lower the signal
Summary of the method: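 Cells: HepG2, transiently transfected reporter units under cis promoter control. Exposure: 24 h. Detection: reporter mRNA via RT-PCR/CE fluorescence; bidirectional fitting, DMSO-referenced.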

[3] = ATG_RORE_CIS: Attagene CIS-FACTORIAL HepG2 Assay for human RAR-related Orphan Receptor Element (RORE) (AID 2282959); conditions: HepG2 Attagene cis-factorial RORE reporter, mRNA; actives raise or lower the signal
Summary of the method: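 A 24-hour exposure of transfected HepG2 hepatoma cells precedes RNA isolation and reporter RT-PCR. Labeled products are digested with HpaI and resolved by capillary electrophoresis, with gain or loss of signal scored relative to DMSO.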

[4] = ATG_Sox_CIS: Attagene CIS-FACTORIAL HepG2 Assay for human SRY-box transcription factor (SOX) (AID 2282960); conditions: HepG2 Attagene cis-factorial SOX reporter, mRNA; actives raise or lower the signal
Summary of the method: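 HepG2, cis reporter units, 24 h exposure. Reporter mRNA: RT-PCR → FAM labelling → HpaI → CE fluorescence. Bidirectional fit vs DMSO.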

[5] = ATG_SREBP_CIS: Attagene CIS-FACTORIAL HepG2 Assay for human Sterol Regulatory Element Binding (SREBP) (AID 2282962); conditions: HepG2 Attagene cis-factorial SREBP reporter, mRNA; actives raise or lower the signal
Summary of the method: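 Twenty-four hours after chemical dosing of transfected HepG2 cultures, reporter RNA was converted to cDNA, amplified, end-labelled with 6-FAM and resolved by capillary electrophoresis. Responses were fitted relative to DMSO.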

[6] = molecular target: Signal transducer and activator of transcription 3 (Homo sapiens) (UniProt P40763); experiment: ATG_STAT3_CIS: Attagene CIS-FACTORIAL HepG2 Assay for human Signal Transducer and Activator of Transcription 3 (STAT3) (AID 2282963); conditions: HepG2, Attagene cis-factorial STAT3 reporter transcription; actives raise or lower the signal
Summary of the method: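 HepG2 cells transiently transfected with cis-element-driven multiple reporter transcription units; after 24 h chemical exposure, reporter mRNA measured by RT-PCR, 6-FAM primer-extension labelling, HpaI digestion and capillary electrophoresis. Bidirectional fitting versus DMSO baseline.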

[7] = ATG_TA_CIS: Attagene CIS-FACTORIAL HepG2 Assay for human TA Basal Promoter (AID 2282964); conditions: HepG2 Attagene CIS-factorial TA basal promoter reporter; actives raise or lower the signal
Summary of the method: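 Background internal-marker endpoint from a 52-component HepG2 cis-reporter panel. Cells treated 24 h; reporter transcripts quantified via RT-PCR and CE fluorescence against DMSO baseline.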

[8] = ATG_TCF_b_cat_CIS: Attagene CIS-FACTORIAL HepG2 Assay for human T-Cell-Factor with beta-catenin (TCF/b-cat) (AID 2282965); conditions: HepG2 TCF/beta-catenin cis-reporter transcription, actives raise or lower the signal
Summary of the method: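 In this cis-format system, transfected HepG2 cells report endogenous transcription factor activity. Readout after 24 h exposure is reporter transcript abundance from RT-PCR and capillary electrophoresis, analysed for gain or loss of signal versus DMSO.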

[9] = ATG_TAL_CIS: Attagene CIS-FACTORIAL HepG2 Assay for human TAL Basal Promoter (AID 2282966); conditions: HepG2 Attagene cis-factorial TAL promoter reporter; actives raise or lower the signal;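 also: background control endpoint measuring basal TAL promoter reporter mRNA not a specific factor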
Summary of the method: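 RT-PCR plus capillary electrophoresis quantifies reporter mRNA induction in transiently transfected HepG2 cells after 24 h chemical treatment. DMSO serves as negative control and baseline for bidirectional fitting.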

[10] = ATG_TGFb_CIS: Attagene CIS-FACTORIAL HepG2 Assay for human Transforming Growth Factor (TGF) (AID 2282967); conditions: HepG2 Attagene CIS TGFb reporter, mRNA transcription; actives raise or lower the signal
Summary of the method: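 Liver HepG2 line, cis-factorial reporter panel, 24 h dosing. Quantitation: RT-PCR products labeled with 6-FAM, cut with HpaI, resolved by capillary electrophoresis; DMSO-referenced bidirectional analysis.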

[11] = ATG_VDRE_CIS: Attagene CIS-FACTORIAL HepG2 Assay for human Vitamin D Receptor Element (VDRE) (AID 2282968); conditions: HepG2 VDRE cis-reporter transcription, actives raise or lower the signal
Summary of the method: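 HepG2 cells transiently transfected with cis-element reporter units, dosed 24 h; reporter mRNA measured by RT-PCR, 6-FAM labeling, HpaI digestion and capillary electrophoresis. Activity fitted bidirectionally against DMSO baseline.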

[12] = molecular target: Glucocorticoid receptor (Homo sapiens) (UniProt P04150); experiment: ATG_GR_TRANS: Attagene TRANS-FACTORIAL HepG2 Assay for human Glucocorticoid Receptor (GR) (AID 2282978; active = hit-call score of the fitted dose curve at least 0.9, where 1 is the maximum;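 also: activators score as hits since higher reporter transcript over DMSO is fitted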); conditions: HepG2 Attagene TRANS GR reporter, mRNA transcription
Summary of the method: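 After 24 h incubation with test chemical, transfected HepG2 cells were lysed for RNA; reporter cDNA was amplified, FAM-labelled, HpaI-digested and sized on a capillary analyser. Signal gain relative to DMSO was scored.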

[13] = molecular target: Nuclear receptor subfamily 1 group I member 3 (Homo sapiens) (UniProt Q14994); experiment: ATG_CAR_TRANS: Attagene TRANS-FACTORIAL HepG2 Assay for human Constitutive Androstane Receptor (CAR) (AID 2282969; active = hit-call score of the fitted dose curve at least 0.9, where 1 is the maximum;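 also: activators raise reporter mRNA above DMSO so AC50 marks induction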); conditions: HepG2 Attagene TRANS-FACTORIAL CAR reporter
Summary of the method: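 HepG2 cells transiently transfected with multiplexed GAL4-UAS reporter units expressing chimeric NR-Gal4 proteins; compound exposure 24 h. Reporter mRNA measured by RT-PCR, 6-FAM labelling, HpaI digestion and capillary electrophoresis; gain-of-signal fitted against DMSO baseline.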

[14] = ATG_GAL4_TRANS: Attagene TRANS-FACTORIAL HepG2 Assay for GAL4 (Internal Marker) (AID 2282976; active = hit-call score of the fitted dose curve at least 0.9, where 1 is the maximum); conditions: HepG2 Attagene TRANS GAL4 internal marker reporter
Summary of the method: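 In transfected human HepG2 liver cells dosed 24 h, GAL4 reporter mRNA serves as a baseline marker. Detection by RT-PCR with fluorescent capillary electrophoresis, activity fitted upward relative to DMSO.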

[15] = molecular target: Transcription factor Sp1 (Homo sapiens) (UniProt P08047); experiment: ATG_Sp1_CIS: Attagene CIS-FACTORIAL HepG2 Assay for human Specificity Protein 1 (Sp1) (AID 2282961); conditions: HepG2 Sp1 cis-reporter transcription, actives raise or lower the signal
Summary of the method: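 Liver-derived HepG2 cells, cis-element reporter library, 24 h treatment; RNA isolated, cDNA amplified with reporter-specific primers, FAM-labeled fragments sized on capillary analyzer. DMSO baseline, bidirectional curve fit.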

[16] = molecular target: X-box-binding protein 1 (Homo sapiens) (UniProt P17861); experiment: ATG_Xbp1_CIS: Attagene CIS-FACTORIAL HepG2 Assay for human X-box Binding Protein 1 (XBP1) (AID 2282972); conditions: HepG2 XBP1 cis-element reporter, Attagene multiplex; actives raise or lower the signal
Summary of the method: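 After a 24-hour chemical exposure of HepG2 cells carrying cis-regulated reporters, reporter mRNA levels are assessed. Quantification uses RT-PCR, 6-FAM labelling and capillary electrophoresis. Gain- or loss-of-signal is fitted against DMSO.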

[17] = molecular target: Estrogen-related receptor gamma (Homo sapiens) (UniProt P62508); experiment: ATG_ERRg_TRANS: Attagene TRANS-FACTORIAL HepG2 Assay for human Estrogen-Related Receptor gamma (ERRg) (AID 2282977; active = hit-call score of the fitted dose curve at least 0.9, where 1 is the maximum;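 also: hits increase reporter signal over DMSO so potencies reflect activators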); conditions: HepG2 Attagene TRANS reporter, ERRg transactivation
Summary of the method: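 HepG2 cells transiently transfected with multiplexed GAL4-UAS reporter units and chimeric NR-Gal4 constructs were exposed to test chemicals for 24 h. Reporter mRNA was measured by RT-PCR, 6-FAM primer extension, HpaI digestion and capillary electrophoresis; gain-of-signal versus DMSO.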

[18] = ATG_M_19_TRANS: Attagene TRANS-FACTORIAL HepG2 Assay for M19 Transcription Factor (Internal Marker) (AID 2282974; active = hit-call score of the fitted dose curve at least 0.9, where 1 is the maximum); conditions: HepG2 Attagene TRANS-FACTORIAL M19 internal marker reporter
Summary of the method: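 Transfected HepG2 (GAL4-UAS MRTUs), 24 h compound, TriZol RNA, DNase-treated RT, reporter PCR, FAM label, HpaI digest, CE fluorescence; gain vs DMSO.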

Sequence of X-box-binding protein 1 (Homo sapiens) (P17861 whole entry, looked up): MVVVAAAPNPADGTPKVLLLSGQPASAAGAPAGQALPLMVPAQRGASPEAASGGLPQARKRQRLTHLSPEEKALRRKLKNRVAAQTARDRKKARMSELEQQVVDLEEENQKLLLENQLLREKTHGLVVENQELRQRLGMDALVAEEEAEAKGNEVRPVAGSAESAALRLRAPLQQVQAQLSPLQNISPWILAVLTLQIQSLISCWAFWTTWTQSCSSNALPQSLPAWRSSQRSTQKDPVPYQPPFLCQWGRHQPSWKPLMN
Sequence of Signal transducer and activator of transcription 3 (Homo sapiens) (P40763 whole entry, looked up): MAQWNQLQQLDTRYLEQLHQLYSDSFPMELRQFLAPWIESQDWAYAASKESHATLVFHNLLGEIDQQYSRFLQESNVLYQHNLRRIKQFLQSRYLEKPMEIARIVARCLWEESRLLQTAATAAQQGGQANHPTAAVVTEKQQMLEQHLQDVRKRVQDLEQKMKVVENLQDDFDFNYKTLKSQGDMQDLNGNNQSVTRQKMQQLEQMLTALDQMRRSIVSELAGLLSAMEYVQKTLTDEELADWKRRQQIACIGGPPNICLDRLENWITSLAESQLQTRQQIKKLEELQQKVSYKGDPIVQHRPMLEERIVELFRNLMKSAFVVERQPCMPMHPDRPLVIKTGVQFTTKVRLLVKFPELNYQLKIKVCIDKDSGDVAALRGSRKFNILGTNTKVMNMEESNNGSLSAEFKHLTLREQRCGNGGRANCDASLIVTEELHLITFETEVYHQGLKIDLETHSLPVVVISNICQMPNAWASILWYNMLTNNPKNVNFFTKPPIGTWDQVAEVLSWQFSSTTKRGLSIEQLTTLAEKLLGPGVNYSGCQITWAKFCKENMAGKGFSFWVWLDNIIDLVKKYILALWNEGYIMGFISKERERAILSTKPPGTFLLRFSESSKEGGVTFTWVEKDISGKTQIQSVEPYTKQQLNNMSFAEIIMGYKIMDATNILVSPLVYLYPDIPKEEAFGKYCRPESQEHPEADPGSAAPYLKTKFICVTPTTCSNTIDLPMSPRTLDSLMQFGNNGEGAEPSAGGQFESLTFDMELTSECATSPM
Sequence of Glucocorticoid receptor (Homo sapiens) (P04150 whole entry, looked up): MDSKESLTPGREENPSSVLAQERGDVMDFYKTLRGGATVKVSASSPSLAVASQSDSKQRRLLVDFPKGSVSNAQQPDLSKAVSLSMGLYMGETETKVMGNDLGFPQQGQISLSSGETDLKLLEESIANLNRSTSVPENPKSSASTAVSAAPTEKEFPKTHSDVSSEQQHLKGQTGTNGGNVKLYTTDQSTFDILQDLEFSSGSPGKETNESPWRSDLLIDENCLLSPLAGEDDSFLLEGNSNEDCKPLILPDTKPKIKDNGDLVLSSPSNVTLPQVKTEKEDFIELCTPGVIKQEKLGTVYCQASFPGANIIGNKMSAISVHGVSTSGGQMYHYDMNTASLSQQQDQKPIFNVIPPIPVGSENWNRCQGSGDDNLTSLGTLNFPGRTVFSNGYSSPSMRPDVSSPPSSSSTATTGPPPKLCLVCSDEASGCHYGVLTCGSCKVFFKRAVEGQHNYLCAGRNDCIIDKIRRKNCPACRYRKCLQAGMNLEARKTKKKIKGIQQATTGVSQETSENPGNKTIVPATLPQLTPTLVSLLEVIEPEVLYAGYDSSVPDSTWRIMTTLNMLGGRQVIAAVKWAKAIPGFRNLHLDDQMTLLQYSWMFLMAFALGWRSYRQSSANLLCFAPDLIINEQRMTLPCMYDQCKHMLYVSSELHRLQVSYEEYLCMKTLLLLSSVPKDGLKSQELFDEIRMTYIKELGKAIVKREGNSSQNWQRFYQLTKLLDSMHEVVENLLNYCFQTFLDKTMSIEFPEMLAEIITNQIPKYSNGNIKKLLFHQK
Sequence of Paired box protein Pax-6 (Homo sapiens) (P26367 whole entry, looked up): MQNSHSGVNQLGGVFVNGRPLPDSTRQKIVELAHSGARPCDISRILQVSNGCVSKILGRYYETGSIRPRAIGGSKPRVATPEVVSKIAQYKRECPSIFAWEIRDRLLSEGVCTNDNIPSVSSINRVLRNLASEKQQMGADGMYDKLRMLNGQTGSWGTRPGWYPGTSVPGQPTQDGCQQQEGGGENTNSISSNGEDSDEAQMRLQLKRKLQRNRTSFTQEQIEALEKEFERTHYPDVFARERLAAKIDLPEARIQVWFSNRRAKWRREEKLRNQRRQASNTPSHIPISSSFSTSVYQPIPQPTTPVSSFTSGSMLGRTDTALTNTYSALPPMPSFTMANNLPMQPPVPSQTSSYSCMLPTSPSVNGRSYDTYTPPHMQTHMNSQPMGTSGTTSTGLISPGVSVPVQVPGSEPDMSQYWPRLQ
Sequence of Transcription factor Sp1 (Homo sapiens) (P08047 whole entry, looked up, the tested form may be a part): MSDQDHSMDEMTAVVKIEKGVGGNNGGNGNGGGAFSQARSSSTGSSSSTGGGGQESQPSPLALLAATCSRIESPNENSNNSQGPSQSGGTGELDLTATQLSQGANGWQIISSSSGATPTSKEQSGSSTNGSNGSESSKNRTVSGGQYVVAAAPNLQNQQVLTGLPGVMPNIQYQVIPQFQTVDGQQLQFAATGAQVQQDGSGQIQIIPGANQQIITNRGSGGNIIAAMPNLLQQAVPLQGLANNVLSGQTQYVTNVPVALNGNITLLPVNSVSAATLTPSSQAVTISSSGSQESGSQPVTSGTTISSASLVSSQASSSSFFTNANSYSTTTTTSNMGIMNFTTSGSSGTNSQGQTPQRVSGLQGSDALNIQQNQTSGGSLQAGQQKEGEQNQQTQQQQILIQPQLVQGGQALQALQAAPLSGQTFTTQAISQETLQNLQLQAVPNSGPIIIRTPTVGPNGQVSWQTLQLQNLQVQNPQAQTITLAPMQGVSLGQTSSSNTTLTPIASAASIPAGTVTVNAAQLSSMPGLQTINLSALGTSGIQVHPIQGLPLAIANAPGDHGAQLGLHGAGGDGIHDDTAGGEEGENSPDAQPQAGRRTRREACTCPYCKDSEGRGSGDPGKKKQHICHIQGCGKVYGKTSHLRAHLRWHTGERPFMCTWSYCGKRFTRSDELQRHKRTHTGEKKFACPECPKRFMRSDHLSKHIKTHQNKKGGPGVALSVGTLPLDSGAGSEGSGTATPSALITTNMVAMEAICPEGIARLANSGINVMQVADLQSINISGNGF
Sequence of Nuclear receptor subfamily 1 group I member 3 (Homo sapiens) (Q14994 whole entry, looked up, the tested form may be a part): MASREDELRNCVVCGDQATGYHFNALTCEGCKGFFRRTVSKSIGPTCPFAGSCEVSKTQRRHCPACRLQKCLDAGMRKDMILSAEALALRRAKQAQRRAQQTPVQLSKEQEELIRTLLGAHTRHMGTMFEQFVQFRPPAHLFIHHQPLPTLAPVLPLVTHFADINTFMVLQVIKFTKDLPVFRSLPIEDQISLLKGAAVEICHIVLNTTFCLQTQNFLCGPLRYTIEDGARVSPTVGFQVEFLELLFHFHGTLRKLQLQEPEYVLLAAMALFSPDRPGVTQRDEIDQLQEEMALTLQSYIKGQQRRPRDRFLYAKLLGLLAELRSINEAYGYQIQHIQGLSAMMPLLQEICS
Sequence of Estrogen-related receptor gamma (Homo sapiens) (P62508 whole entry, looked up, the tested form may be a part): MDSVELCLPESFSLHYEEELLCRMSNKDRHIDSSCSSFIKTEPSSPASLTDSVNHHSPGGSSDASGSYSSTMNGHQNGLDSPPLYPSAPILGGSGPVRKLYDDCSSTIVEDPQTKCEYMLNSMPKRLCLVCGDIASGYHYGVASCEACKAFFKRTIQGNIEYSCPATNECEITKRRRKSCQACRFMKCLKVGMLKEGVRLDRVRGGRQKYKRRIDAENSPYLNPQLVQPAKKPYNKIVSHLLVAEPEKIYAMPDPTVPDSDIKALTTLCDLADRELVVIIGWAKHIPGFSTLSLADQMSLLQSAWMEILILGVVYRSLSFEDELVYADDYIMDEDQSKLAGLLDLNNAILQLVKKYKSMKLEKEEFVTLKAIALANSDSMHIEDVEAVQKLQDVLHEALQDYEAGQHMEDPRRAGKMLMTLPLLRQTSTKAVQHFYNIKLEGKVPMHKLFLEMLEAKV

SMILES	outcome [1]	AC50 [2]	outcome [3]	outcome [4]	outcome [5]	outcome [6]	outcome [7]	outcome [8]	outcome [9]	outcome [10]	outcome [11]	outcome [12]	outcome [2]	outcome [13]	outcome [14]	outcome [15]	outcome [16]	outcome [17]	outcome [18]	AC50 [12]
c1ccc(CN(Cc2ccccc2)Cc2ccccc2)cc1	inactive	2.51 µM (active)	inactive	inactive	inactive	inactive	inactive	inactive	inactive	inactive	inactive	inactive	–	–	–	–	–	–	–	–
O=C(O)COCC(=O)O	inactive	–	inactive	inactive	inactive	inactive	inactive	inactive	inactive	inactive	inactive	–	inactive	inactive	inactive	–	–	–	–	–
CC(C)CCCCCCc1ccc(OCCOCCO)cc1	inactive	–	–	inactive	inactive	inactive	–	inactive	inactive	inactive	–	–	inactive	–	inactive	inactive	inactive	inactive	–	–
C=C(C)C1CC=C(C)C(=O)C1 (stereo not drawn)	inactive	33.4 µM (active)	inactive	inactive	inactive	inactive	inactive	inactive	inactive	inactive	inactive	–	–	–	–	–	inactive	–	–	–
CC1(C)O[C@@H]2C[C@H]3[C@@H]4CCC5=CC(=O)C=C[C@]5(C)[C@@]4(F)[C@@H](O)C[C@]3(C)[C@]2(C(=O)CO)O1	inactive	13.8 µM (active)	inactive	inactive	inactive	inactive	inactive	inactive	–	inactive	inactive	–	–	–	–	–	inactive	–	inactive	0.488 µM (active)
c1ccc(Oc2ccccc2)cc1	inactive	25.1 µM (active)	–	inactive	inactive	inactive	inactive	inactive	–	inactive	inactive	inactive	–	inactive	–	inactive	inactive	–	inactive	–
Nc1c(Cl)cc(Cl)cc1[N+](=O)[O-]	inactive	27.7 µM (active)	–	inactive	inactive	inactive	inactive	inactive	inactive	inactive	inactive	–	–	–	–	inactive	inactive	–	–	–

Reference: PubChem BioAssay (EPA / NIEHS)
